PubChem BioAssay AID2284059 (EPA ToxCast)
Active and inactive are the calls of the source. Rule for the calls: active = hit-call score of the fitted dose curve at least 0.9, where 1 is the maximum; inactive = score below 0.9.

Each molecule was assayed against CYP2E1, CYP2E1 (gene 1571) (UniProt P05181) (assay: ERF_FR_ADME_hCYP2E1: Eurofins (ERF) CYP450-related Enzyme Activity (ADME) Assay for CYP2E1).
Experimental: ERF_FR_ADME_hCYP2E1 is a biochemical, single-readout assay that uses extracted gene-proteins in a cell-free assay. Measurements were taken 0.16 hour after chemical dosing in a 96-well plate. See CYP2E1 inhibition (recombinant, EC substrate).ERF_FR_ADME_hCYP2E1 is an assay component calculated from the ERF_FR_ADME_hCYP2E1 assay. It is designed to measure enzyme activity using a type of enzyme reporter as detected by peak area response of 6-hydroxychlorzoxazone with HPLC-MS/MS technology.Data from the assay component ERF_FR_ADME_hCYP2E1 was analyzed at the assay endpoint, ERF_FR_ADME_hCYP2E1, in the positive analysis fitting direction relative to acetonitrile as the negative control and baseline of activity. Using a type of enzyme reporter, loss-of-signal activity can be used to understand changes in enzymatic activity as they relate to gene CYP2E1. To generalize the intended target to other relatable targets, this assay endpoint is annotated to the cyp intended target family, where the subfamily is steroidogenesis-related.
Assay is performed using 20 uM chlorzoxazone, cells are pre-incubated for 5 minutes, and then 10 minutes incubation with NADPH at 37C.

Chain of CYP2E1, CYP2E1 (gene 1571) (P05181 whole entry, looked up): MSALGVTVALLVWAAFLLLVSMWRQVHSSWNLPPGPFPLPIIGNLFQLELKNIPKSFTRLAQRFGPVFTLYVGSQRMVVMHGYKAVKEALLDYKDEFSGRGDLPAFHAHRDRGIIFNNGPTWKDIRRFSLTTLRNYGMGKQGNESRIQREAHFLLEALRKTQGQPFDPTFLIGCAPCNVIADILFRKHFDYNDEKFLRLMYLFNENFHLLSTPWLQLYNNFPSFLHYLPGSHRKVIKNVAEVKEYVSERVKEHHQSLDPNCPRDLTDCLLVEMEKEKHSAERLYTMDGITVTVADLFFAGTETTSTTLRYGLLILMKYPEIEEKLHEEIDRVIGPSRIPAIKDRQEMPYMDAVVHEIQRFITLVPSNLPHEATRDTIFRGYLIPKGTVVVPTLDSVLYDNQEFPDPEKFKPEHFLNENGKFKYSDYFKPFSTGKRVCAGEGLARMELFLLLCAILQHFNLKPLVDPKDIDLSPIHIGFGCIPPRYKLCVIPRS

AC50, active:
O=C(/C=C/c1ccc(O)cc1)CC(=O)/C=C/c1ccc(O)cc1 1150 nM
COc1cc(/C=C/C(=O)CC(=O)/C=C/c2ccc(O)c(OC)c2)ccc1O 1080 nM
COc1cc(CCC(=O)CC(=O)CCc2ccc(O)c(OC)c2)ccc1O 1240 nM
